Mito fusion yeast: qHTS Assay for Small Molecule Inhibitors of Mitochondrial Division or Activators of Mitochondrial Fusion; S. cerevisiae fusion-defective mutant growth rescue, CellTiterGlo 48 h; Potency, µM (doses to about 46.1 µM), for the others: at the highest dose growth rescue (activation), hits mostly activators; 0.23% of 320,000 active; further: % of control where 0% means no effect; nearly all actives have a fitted effect of over 45% in size
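Luminescent cell viability in 1536-well qHTS format served as the measure of rescued growth in ts fusion-mutant S. cerevisiae cultured on non-fermentable YPEG for 48 hours at 37C.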
ERG-DNA inh: qHTS for Small Molecule Inhibitors of the ERG Ets/DNA interaction. Transcriptional regulator ERG (Homo sapiens), P11308. fluorescence polarization, His-ERG Ets domain / labelled DNA. Potency, µM (highest dose often 76.9 µM), inactives show at the highest dose FP activity, negative = inhibition, actives largely listed as inhibitors. 0.028% of 370,000 active. AID 624246, 2012; active means well fitted inhibition curve with a large enough effect in the polarisation, with a control signal flat; inconclusive means small, poorly fitted or top-dose-only effect, or effect the other way, or a change in a side signal; inactive means no such curve, though single readings can be large or run the other way; the % refers to the polarisation;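 further: polarization taken with two DNA probes labelled with fluorescein and Texas red; % of control where 0% means no effect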
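His-tagged ERG Ets domain (1 uM in the protein solution; 300mM KCl, 50mM Tris-HCl, 1mM EDTA, 1mM DTT, pH 7.5) received compound, then a probe mix of 5 nM fluorescein-DNA and 100nM Texas-615-DNA. Fluorescence polarization was read for both dyes.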
BRCA1 expr up: qHTS Assay to Identify Small Molecule Activators of BRCA1 Expression; MCF7-BRCA1-FFLuc reporter, luminescence, 48 h; response scale: scaled: vehicle 0%, 10 µM genistein 100%; Potency, µM (titrated, usually from 46.1 µM), inactives show top-dose activation, hits mostly activators; 1.1% of 380,000 active; AID 624202, 2012; further: nearly all actives have a fitted effect of over 80% in size
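MCF7-BRCA1-FFLuc, 2000 cells/well; 2 h attach, 37 °C/5% CO2; compound 48 h; luciferase substrate 15 min; luminescence end-point. Norm. to genistein 10 microM max activation and DMSO; concentration-response curves fitted.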
B2AR arrestin: qHTS assay of beta-arrestin-biased ligands of beta2-adrenergic receptor; Beta-2 adrenergic receptor (Homo sapiens), P07550; Potency, µM (titrated, usually from 46.1 µM), inactives show top-dose activation, actives largely listed as activators; beta-arrestin recruitment to beta2AR, cell-based reporter; 0.02% of 330,000 active; AID 492947, 2010;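 further: 0% = DMSO controls and full agonism = EC100 isoproterenol or metaproterenol; nearly all actives have a fitted effect of over 65% in size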
Target sequence (P07550 whole entry, looked up): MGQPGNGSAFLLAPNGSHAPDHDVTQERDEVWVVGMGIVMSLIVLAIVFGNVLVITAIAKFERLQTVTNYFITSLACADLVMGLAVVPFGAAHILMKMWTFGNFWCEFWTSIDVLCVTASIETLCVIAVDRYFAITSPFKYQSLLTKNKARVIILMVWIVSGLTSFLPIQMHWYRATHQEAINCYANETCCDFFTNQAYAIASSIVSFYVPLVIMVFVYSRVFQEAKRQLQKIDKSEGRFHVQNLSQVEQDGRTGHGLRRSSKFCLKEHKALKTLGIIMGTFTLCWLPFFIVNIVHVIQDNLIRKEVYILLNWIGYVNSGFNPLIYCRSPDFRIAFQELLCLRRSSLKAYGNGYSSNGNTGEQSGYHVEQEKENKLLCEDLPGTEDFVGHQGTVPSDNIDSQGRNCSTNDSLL
An asterisk follows results filed as active; ? = inconclusive; · = no result given; ! = not confirmed by another sample; [ ] = dose if it differs, or a comment. In the library only some 1.2% were active in any assay of this set; here they are far more common. Unless noted, the call rests on the fitted dose curve; in most records, active means well fitted curve in the direction sought with a large enough effect; inconclusive means small, poorly fitted or top-dose-only effect, or another doubt; inactive means no such curve, though single readings can be large; an effect the other way counts as inactive or inconclusive. Potency means the concentration at half of the fitted maximal effect.

SMILES	Mito fusion yeast	ERG-DNA inh	BRCA1 expr up	B2AR arrestin
CNc1cncc(-c2c(OC)cccc2OC)n1	·	·	-4.7%	·
OC1C(Br)=Cc2ccccc21 (stereo not drawn)	·	·	10.6%	·
COc1ccc(CC(=O)c2ccc(OC3OC(CO)C(O)C(O)C3O)cc2O)cc1 (stereo not drawn)	7.4%	-7.7%	11.2µM*	0.4%
Cc1nc2c(C(=O)NC(C)c3ccccc3)cnn2c(C)c1Cc1ccccc1 (stereo not drawn)	·	7.1%	·	·
CCn1c(SCC(O)c2ccccc2)nnc1-c1ccccc1 (stereo not drawn)	-0.4%	3.0%	11.2µM*	-0.6%
N/C(=N/OC(=O)c1cccc([N+](=O)[O-])c1)c1cccc([N+](=O)[O-])c1	0.6%	9.0%	7.08µM*	0.0%
C=CCc1cccc(C=Nc2cccn3cc(-c4ccccc4)nc23)c1O	3.1%	-3.1%	11.2µM*	0.2%
COc1n[nH]c(C(=O)Nc2cc(F)ccc2C)c1[N+](=O)[O-]	7.08µM*	-10.9%	-3.0%	-0.5%
Cc1ccc(NC(=O)CC2Sc3ccccc3NC2=O)c(Br)c1 (stereo not drawn)	·	0.4%	-1.8%	·
Cc1ccc2c(c1)cc1c(=O)[nH]ncn12	7.5%	-12.0%	11.2µM*	-0.3%
Cc1cc(NCc2ccccc2)n2ncc(-c3ccccc3)c2n1	17.1%	-4.2%	?	0.3%
O=C(O)c1ccnc2c(O)cccc12	2.0%	·	·	0.0%
CCc1cc(C(=O)c2ccc(OC)cc2)c(N)s1	2.8%	4.3%	-27.7%	-0.2%
CN(C(=O)COC(=O)c1c[nH]c2ccccc12)c1ccccc1	·	·	40.8%	·
O=C(Nc1ccc(N2CCCC2)cc1)c1cc2ccccc2o1	-2.3%	14.2%	8.91µM*	-0.2%
COC(=O)c1nn(-c2ccc(OC)cc2)c(=O)cc1O	1.58µM*	-1.5%	6.6%	-0.3%
Cn1c(=O)[nH]c2nnc(-c3ccc(Cl)c(Cl)c3)nc2c1=O	2.51µM*	8.3%	-29.2%	0.3%
CN(Cc1nccn1C)C(=O)c1ccc2nc(Cc3ccccc3F)oc2c1	0.0%	0.9%	12.6µM*	-1.1%
CCOc1cccc(-c2csc(C3COc4ccccc4O3)n2)c1 (stereo not drawn)	-0.5%	-10.7%	5.01µM*	0.2%
Cc1[nH]n(-c2cccc(Cl)c2)c(=O)c1C=NCC(C)C	16.4%	1.0%	10µM*	0.2%
CN(C)c1ccc(/C=C2\C(=O)/C(=C/c3ccc(N(C)C)cc3)c3ccccc32)cc1	·	·	-48.2%	·
O=C(Nc1ccc2oc(-c3ccccc3Cl)nc2c1)c1ncn[nH]1	14.7%	·	?	-0.1%
Cc1ccc(SCc2nc(N)nc(Nc3ccccc3C)n2)c(C)c1	18.8%	-4.3%	22.6%	-0.4%
O=C(c1ccc2oc(CCCc3ccccc3)nc2c1)N1CCCC1	7.4%	14.2%	7.08µM*	-0.3%
CC1(C)CC(=O)c2sc(NC(=O)c3ccccc3)nc2C1	13.8%	·	·	-0.3%
SMILES	Mito fusion yeast	ERG-DNA inh	BRCA1 expr up	B2AR arrestin
COc1ccc(N2CCN(C(=O)c3ccc(C)c(NC(=O)c4nsc5ccccc45)c3)CC2)cc1	·	0.0%	·	·
CCOC(=O)c1c(-c2cccs2)csc1NC(=O)CN(CC)CC	-4.4%	0.6%	-32.1%[1.84 µM]	0.5%
Cc1ccc(NC(=O)CCC(=O)c2cccs2)cc1F	11.7%	-6.4%	12.6µM*	0.1%
O=C(Nc1cccc(-c2nc3ncccc3o2)c1)c1cc2ccccc2o1	12.6µM*	-3.1%	-31.7%	0.5%
CC(C)(C)NC(=O)C(c1ccc(F)cc1)N(Cc1ccccc1Cl)C(=O)c1ccn[nH]1 (stereo not drawn)	2.5%	6.2%	-12.5%	1µM*
CC#C[C@]1(O)CC[C@H]2[C@@H]3CCC4=CC(=O)CCC4=C3[C@@H](c3ccc(N(C)C)cc3)C[C@@]21C	9.2µM*!	-2.3%	0.0%	3.5%
Cc1nnc2c(N3CCN(c4ccccc4F)CC3)nc3ccc(C(=O)c4ccccc4)cc3n12	·	0.8%	·	·
COc1ccc(-c2csc(N(C)C(=O)c3ccco3)n2)cc1	1.4%	4.2%	7.08µM*	-0.2%
CC1CCN(c2ccc(C(=O)NCc3cccs3)cn2)CC1	0.5%	·	14.1µM*	-1.1%
CSc1ccccc1OCc1cc(C(=O)N(C)Cc2ccc3nsnc3c2)no1	-2.4%	-9.9%	?	-0.4%
Cc1cc(C)cc(NC(=O)CSc2nnc(COc3ccccc3Cl)o2)c1	·	-3.5%	-7.7%	·
CNc1ncc(C(=O)c2ccc(Cl)cc2)s1	4.0%	-3.4%	4.47µM*	0.3%
CC1(C)CC(=O)c2sc(NC(=O)C(C)(C)C)nc2C1	-5.7%	12.7%	7.94µM*	-0.4%
O=c1c(N2CCCCC2)coc2ccccc12	-4.4%	-2.3%	8.91µM*	-1.0%
CCCCN(C)c1ncnc2c1cnn2-c1cccc(Cl)c1	·	-4.0%	·	·
O=C(NCCN1CCOCC1)c1noc2c1CCc1ccccc1-2	4.6%	-2.5%	7.94µM*	-0.1%
COc1cccc(/C=N/NC(=S)Nc2cccc(S(=O)(=O)N(C)C)c2)c1	-3.3%	?	0.7%	17.8µM*
COc1ccc(NC(=O)Cn2c(CCC(=O)O)ccc2-c2ccccc2)cc1Cl	·	5.1%	·	·
Cc1nn(C)c2c1c(C(F)(F)F)cc(=O)n2C(C)C(=O)NCCc1ccccc1 (stereo not drawn)	·	-5.3%	·	·
CCCCS(=O)(=O)c1nc(-c2ccc(Br)cc2)cc(-c2ccccc2)c1C#N	·	0.9%	·	·
CN(Cc1nccs1)C(=O)c1ccc2nc(Cc3ccccc3F)oc2c1	-2.8%	-2.2%	3.16µM*	0.3%
CCc1ccc(NC(=O)c2cc(S(=O)(=O)N3CCCCCC3)ccc2F)cc1	·	-2.6%	·	·
CC(=O)NCCNC(=O)c1ccc(CSc2ccc(Cl)cc2)cc1	-3.0%	16.1%	11.2µM*	-0.2%
N#Cc1ccccc1S(=O)(=O)N1CCN(c2nc(-c3cccs3)nc3ccccc23)CC1	·	·	-16.1%	·
COc1ccc(/C=C/C(=O)NC(=S)Nc2ccccn2)cc1	-27.0%	4.0%	8.91µM*	0.3%
SMILES	Mito fusion yeast	ERG-DNA inh	BRCA1 expr up	B2AR arrestin
Cc1ccc(SCC(=O)O/N=C(\N)c2cccc([N+](=O)[O-])c2)cc1	-2.8%	-12.6%	4.4%	0.5%
Cc1ccc(-n2c(=O)c3oc4ccccc4c3n(Cc3cccc(F)c3)c2=O)cc1C	·	-0.1%	·	·
O=C(CN1CCCC1=O)NC1CCCc2c1cnn2-c1cc(F)cc(F)c1 (stereo not drawn)	1.5%	-4.0%	42.8%	-0.5%
COc1cc(OC)cc(C(=O)Nc2ccc3c(c2)OCCO3)c1	-6.8%	3.2%	12.6µM*	-0.2%
Oc1oc(-c2ccccc2)nc1/C=N/c1nccs1	-1.3%	-2.5%	2.1%	-1.2%
O=C(Nc1ccc(F)cc1)c1ccccc1	-2.6%	-4.5%	11.2µM*	-0.2%
Cc1ccc(C(=O)c2cn(Cc3cccc(F)c3)c3nc(C)ccc3c2=O)cc1	·	-0.5%	-19.9%	·

Screens (PubChem)
